Assay [1] deals with Lysosomal acid glucosylceramidase (Homo sapiens) (UniProt P04062). In words: Glucocerebrosidase-p2 (AID 348; in the data active = potency below about 10 µM; also: potency is read from the fitted curve at half-maximal effect). The conditions noted are these: purified GBA, blue fluorogenic substrate, 40 min. An outline of the steps: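 Normal human glucocerebrosidase (0.2 nM) with blue fluorogenic substrate (80 uM final) in citrate/phosphate pH 5.9 with 10mM sodium taurocholate, 0.01% tween-20; 40 min RT, NaOH/glycine stop; fluorescence Ex 365/Em 440; AC50 from a titration from 0.6 nM upwards.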

Assay [2] in a line: AP1 Signaling Pathway (AID 357; active = well fitted curve in either direction with a large enough effect, not every such curve was filed as active;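 also: ME-180 reporter cells stimulated with EGF at its EC50 level; % is scaled to controls: 0 for no effect and ±100 for the full control effect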). As to conditions: ME-180 AP-1-bla reporter, EGF-induced, beta-lactamase ratio, 5 h; at 7.69 µM (top of the series) unless noted. The method in brief: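 AP-1-bla ME-180 cells, Opti-MEM + 0.5% dialyzed FBS, plated overnight 37 °C. Cpd titration + EC50 EGF, 5 h 37 °C. CCF4 2.5 h RT; ex 405, em 460/530 ratio → %activity, AC50.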
A short description of assay [3]: NFAT Signaling Pathway (AID 444; active = well fitted curve in either direction with a large enough effect, not every such curve was filed as active;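 also: carbachol stimulus at about its EC50 of 1 µM final; % is scaled to controls: 0 for no effect and ±100 for the full control effect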). The conditions noted are these: Jurkat NFAT-bla M1, carbachol, beta-lactamase ratio, 5 h; at 7.69 µM (top of the series) unless noted. The method in brief:
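Jurkat cells carrying an NFAT-driven β-lactamase reporter and co-transfected muscarinic M1 receptor were treated with compound plus carbachol (1 uM final, an EC50 level) for 5 h at 37 °C. CCF4 loading followed for 1 h at RT; 460/530 nm ratio gave %activity.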

The target in assay [4] is Glucocorticoid receptor (Homo sapiens) (UniProt P04150). In words: GR-EFC Redistribution (AID 451; calls by dose curve; also: potency is read from the fitted curve at half-maximal effect). The conditions noted are these: CHO-K1 GR-EFC translocation, beta-gal luminescence, 2 h. The method in brief:
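CHO-K1 cells stably expressing nuclear-localized β-gal enzyme acceptor and GR fused C-terminally to the enzyme donor fragment; ligand-driven nuclear translocation restores β-gal by complementation. Compounds titrated up to 46 uM final, 2 h at 37 °C; luminescence read.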

Assay [5] has as its target Mitogen-activated protein kinase 10 (Mus musculus) (UniProt Q61831). In words: JNK3 AlphaScreen Assay (AID 530; active = well fitted curve in either direction with a large enough effect, not every such curve was filed as active;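 also: kinase came from lysate of stimulated human HepG2 cells; signal reports phosphorylation of biotinylated GST-cJun 1-79 at Ser73 with 10 µM ATP; % is scaled to controls: 0 for no effect and ±100 for the full control effect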). The conditions noted are these: JNK3 lysate, c-Jun phosphorylation; series mostly up to 57.1 µM. An outline of the steps:
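Phosphorylation of biotinylated GST-cJun(1-79) at Ser73 is measured by AlphaScreen proximity luminescence. Enzyme is JNK3 in HepG2 lysates activated with interleukin-1beta and tumor necrosis factor alpha; ATP is 10 uM final.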
In general terms: Bead proximity is the source of the signal in Alpha formats.

Assay [6] concerns the target 3',5'-cyclic-AMP phosphodiesterase 4B (Homo sapiens) (UniProt Q07343). The assay is described as follows: qHTS Assay for Inhibitors of PDE-IV (AID 607; active = well fitted activation curve with a large enough effect in the main read-out, with a control signal flat, not every such curve was filed as active; also: potency is read from the fitted curve at half-maximal effect). The conditions noted are these: HEK293 ACTOne CNG channel cells, membrane potential fluorescence; series mostly up to 22.9 µM. An outline of the steps: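 The readout is membrane depolarisation from a cAMP-sensing CNG channel, detected with a potential dye at ex 535/em 590. Cells were HEK293-derived (endogenous PDE-IV) at 1000 cells/well, titrated up to 22.9 uM final.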
(In general: In qHTS, concentration-response curves come from the screen itself.)

A short description of assay [7]: qHTS Assay for Identification of Small Molecule Agonists for Hypoxia Response Element Signaling Pathway (AID 914; active = well fitted activation curve with a large enough effect in the signal ratio, with a control signal flat, not every such curve was filed as active; the % refers to the signal ratio; also: potency is read from the fitted curve at half-maximal effect). The conditions noted are these: ME-180 HRE-bla reporter, beta-lactamase ratio, CoCl2, 17 h; activation: stronger effect = higher value. The method in brief: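 Compounds in a titration series were added to ME-180 reporter cells alongside an EC50 level of CoCl2. After 17 hours, beta-lactamase activity was read as the 460nm/530nm emission ratio of CCF4, giving AC50 values.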

In assay [8] the target is Dual specificity protein kinase CLK4 (Homo sapiens) (UniProt Q9HAZ1). In words: qHTS Assay for Inhibitors of CDC-like Kinase 4 (Kinase-Glo Assay) (AID 1770). Also: nearly all actives have a fitted effect of over 65% in size. Also: potency is read from the fitted curve at half-maximal effect. The conditions noted are these: recombinant Clk4, Kinase-Glo ATP depletion luminescence; series mostly up to 66.7 µM. An outline of the steps: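 Recombinant human Clk4 (25 nM) phosphorylated RS repeat peptide (100 uM) with 1 uM ATP in Tris pH 7.5/MgCl2/EGTA/DTT/Triton buffer for 4.5 h at room temperature. Residual ATP was quantified by Kinase-Glo luciferase luminescence.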

The target is the same in assay [9]. In words: qHTS Assay for Inhibitors of CDC-like Kinase 4 (ADP-Glo Assay) (AID 1771). Also: nearly all actives have a fitted effect of over 70% in size. Also: potency is read from the fitted curve at half-maximal effect. The conditions noted are these: recombinant CLK4, ADP-Glo luminescence; series mostly up to 80 µM. An outline of the steps:
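ADP production was read by ADP-Glo luminescence after residual ATP depletion, following 1 h room-temperature reaction of 25 nM Clk4, 1 uM ATP and 100 uM RS peptide with MgCl2, EGTA, DTT and Triton X-100.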

For assay [10] the target is unchanged. In words: qHTS Assay for Inhibitors of CDC-like Kinase 4 (ADP-FP Assay) (AID 1795). Also: nearly all actives have a fitted effect of over 60% in size. Also: potency is read from the fitted curve at half-maximal effect. As to conditions: Transcreener ADP fluorescence polarization; series mostly up to 50 µM. An outline of the steps: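 Recombinant human Clk4 (6.25 nM) phosphorylated RS repeat peptide (100 uM) with 1 uM ATP in Tris pH 7.5/MgCl2/EGTA/DTT/Triton buffer for one hour. ADP was quantified by Transcreener competitive fluorescence polarization against an ADP calibration curve.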

Assay [11] deals with Ubiquitin carboxyl-terminal hydrolase 1 (Homo sapiens) (UniProt O94782). In words: Inhibitors of USP1/UAF1: Pilot qHTS (AID 504865).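 Also: rhodamine fluorescence freed from ubiquitin-rhodamine substrate followed over time; top concentration of the series differs between compounds; % is scaled to controls: 0 for no effect and ±100 for the full control effect; nearly all actives have a fitted effect of over 35% in size.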 The conditions noted are these: purified USP1/UAF1, Ub-rhodamine cleavage fluorescence; series mostly up to 54.9 µM. An outline of the steps:
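USP1/UAF1 complex (1nM) preincubated with compound 15 min at room temperature, then Ub-Rho substrate (150nM final) added. Fluorescence read kinetically at 480/540 nm, 6 reads every 60 seconds. Buffer: 50mM HEPES pH 7.8, 0.5mM EDTA, 0.1 mg/ml BSA, 1mM TCEP, 0.01% Tween-20.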

Assay [12] is described as follows: Primary qHTS for small molecule stabilizers of the endoplasmic reticulum resident proteome: Secreted ER Calcium Modulated Protein (SERCaMP) assay (AID 1508630). Also: % is scaled to controls: 0 for no effect and ±100 for the full control effect. As to conditions: SH-SY5Y GLuc-SERCaMP (Gaussia luciferase released on ER calcium loss) secretion, thapsigargin, luminescence; series mostly up to 38.4 µM. The method in brief:
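The SH-SY5Y reporter protocol was run at 3 concentrations up to 38.3 uM (primary) or 11 concentrations (follow-up): 16 h compound, 100 nM thapsigargin for 4 h, then extracellular luciferase luminescence.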

Assay [13] addresses Cytochrome P450 1A2 (Homo sapiens) (UniProt P05177). In words: p450-cyp1a2 (AID 410; calls by dose curve; also: potency is read from the fitted curve at half-maximal effect). The conditions noted are these: recombinant CYP1A2, luciferin-ME demethylation, luminescence; series mostly up to 57 µM. The method in brief:
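Luminescent demethylation readout: Luciferin-ME (100uM, equal to Km) turned over by 20nM CYP1A2 for 60 min at room temperature after NADPH regeneration addition, following 10 min compound preincubation. Normalization used 57 uM furafylline as full inhibition.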

Assay [14] can be described thus: Stat Signaling Pathway (AID 446; active = well fitted curve in either direction with a large enough effect, not every such curve was filed as active). As to conditions: ME-180 (cervical carcinoma) SIE beta-lactamase reporter, IL-6 stimulated, 5 h; at 7.69 µM (top of the series) unless noted. The method in brief:
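Emission at 460 and 530 nm (excitation 405 nm) reports SIE-controlled beta-lactamase in ME-180 cells. Cells received compound with 40 pM IL-6 for 5 hrs at 37 C; data scaled between 300 pM IL-6 and 125 nM JAK-inhibitor controls.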

Assay [15] addresses Cytochrome P450 3A4 (Homo sapiens) (UniProt P08684). In words: qHTS Assay for Activators of Cytochrome P450 3A4 (AID 885). Also: nearly all actives have a fitted effect of over 65% in size. The conditions noted are these: recombinant CYP3A4, Luciferin-PPXE luminescence, 60 min; series mostly up to 57.1 µM. An outline of the steps:
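Activators are scored by enhanced luminescence from CYP3A4 conversion of luciferin-PPXE (25uM, equal to KM) to luciferin, after 60 min at RT with an NADPH-regenerating system.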

The target of assay [16] is Cytochrome P450 2C19 (Homo sapiens) (UniProt P33261). The assay is described as follows: qHTS Assay for Inhibitors and Substrates of Cytochrome P450 2C19 (AID 899). Also: potency is read from the fitted curve at half-maximal effect; nearly all actives have a fitted effect of over 60% in size. The conditions noted are these: recombinant CYP2C19, luciferin-H EGE luminescence; series mostly up to 57.1 µM. An outline of the steps: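 Human CYP2C19 (5nM) with Luciferin-H EGE at 10uM (its KM) in 50mM KPO4 was preincubated with compound for 10 min at 37C. NADPH regeneration started a 60 min 37C reaction. Luciferin was read by luminescence, normalized to 57uM ketoconazole.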

Assay [17] deals with Glucocorticoid receptor (Homo sapiens) (UniProt P04150). In words: GR-GFP Redistribution (AID 450;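 active = compounds whose dose series gives a full or clear partial fitted curve of increased nuclear translocation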; also: potency is read from the fitted curve at half-maximal effect). As to conditions: U2OS GR-GFP nuclear translocation, laser cytometry, 2 h.
In assay [18] the target is Cytochrome P450 3A4 (Homo sapiens) (UniProt P08684). The assay is described as follows: qHTS Assay for Inhibitors and Substrates of Cytochrome P450 3A4 (AID 884). Also: potency is read from the fitted curve at half-maximal effect; nearly all actives have a fitted effect of over 50% in size. The conditions noted are these: recombinant CYP3A4, Luciferin-PPXE luminescence; series mostly up to 57.1 µM. An outline of the steps: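 Luminescent readout of luciferin produced by CYP3A4 (20 nM) dealkylation of Luciferin-PPXE, 25 uM (its KM). NADPH-driven reaction ran 60 min at RT after 10 min compound preincubation; data scaled to 57 uM ketoconazole as 100% inhibition.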

In assay [19] the target is Cytochrome P450 2D6 (Homo sapiens) (UniProt P10635). The assay is described as follows: qHTS Assay for Inhibitors and Substrates of Cytochrome P450 2D6 (AID 891). Also: potency is read from the fitted curve at half-maximal effect; nearly all actives have a fitted effect of over 60% in size. As to conditions: recombinant CYP2D6, luciferin-ME EGE luminescence; series mostly up to 57.1 µM. An outline of the steps:
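Luminescent read-out of luciferin formed by 5 nM human CYP2D6 demethylating 30 uM Luciferin-ME EGE (Km level) over 60 min at room temperature after NADPH regeneration addition. Data normalized to full inhibition by 1.43 uM quinidine.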

From PubChem BioAssay (NCATS) come the findings set out here.

Molecules are shown by their SMILES. A number with no mark means an inactive call. Inconclusive results are not listed. Calls of active or inactive are those of the source. Unless noted, calls follow the shape of the dose curve; as a rule, active = well fitted curve in the direction sought with a large enough effect; inconclusive = small, poorly fitted or top-dose-only effect, or another doubt; inactive = no such curve, though single readings can be large; an effect the other way counts as inactive or inconclusive.

Sequence of 3',5'-cyclic-AMP phosphodiesterase 4B (Homo sapiens) (Q07343 whole entry, looked up): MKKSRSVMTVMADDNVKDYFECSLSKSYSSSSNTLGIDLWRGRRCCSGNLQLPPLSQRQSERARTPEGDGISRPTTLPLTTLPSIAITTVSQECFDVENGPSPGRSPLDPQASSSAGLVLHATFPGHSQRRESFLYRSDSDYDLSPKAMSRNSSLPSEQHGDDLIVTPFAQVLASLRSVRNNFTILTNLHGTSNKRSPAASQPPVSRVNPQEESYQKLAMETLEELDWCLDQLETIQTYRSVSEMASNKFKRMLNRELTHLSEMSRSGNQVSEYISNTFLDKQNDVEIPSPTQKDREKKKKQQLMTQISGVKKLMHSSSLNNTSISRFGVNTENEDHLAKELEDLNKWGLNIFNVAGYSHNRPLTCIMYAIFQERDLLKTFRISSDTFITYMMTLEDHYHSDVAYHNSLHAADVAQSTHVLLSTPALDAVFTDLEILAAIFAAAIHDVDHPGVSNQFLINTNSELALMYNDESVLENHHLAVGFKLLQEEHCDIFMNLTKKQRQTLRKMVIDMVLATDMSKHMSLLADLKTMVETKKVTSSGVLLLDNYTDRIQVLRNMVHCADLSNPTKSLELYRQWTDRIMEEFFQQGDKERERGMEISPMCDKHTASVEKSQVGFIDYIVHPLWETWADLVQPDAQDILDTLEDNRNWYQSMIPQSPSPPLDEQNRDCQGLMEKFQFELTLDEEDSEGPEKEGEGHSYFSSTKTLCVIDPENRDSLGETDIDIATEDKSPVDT
Sequence of Ubiquitin carboxyl-terminal hydrolase 1 (Homo sapiens) (O94782 whole entry, looked up): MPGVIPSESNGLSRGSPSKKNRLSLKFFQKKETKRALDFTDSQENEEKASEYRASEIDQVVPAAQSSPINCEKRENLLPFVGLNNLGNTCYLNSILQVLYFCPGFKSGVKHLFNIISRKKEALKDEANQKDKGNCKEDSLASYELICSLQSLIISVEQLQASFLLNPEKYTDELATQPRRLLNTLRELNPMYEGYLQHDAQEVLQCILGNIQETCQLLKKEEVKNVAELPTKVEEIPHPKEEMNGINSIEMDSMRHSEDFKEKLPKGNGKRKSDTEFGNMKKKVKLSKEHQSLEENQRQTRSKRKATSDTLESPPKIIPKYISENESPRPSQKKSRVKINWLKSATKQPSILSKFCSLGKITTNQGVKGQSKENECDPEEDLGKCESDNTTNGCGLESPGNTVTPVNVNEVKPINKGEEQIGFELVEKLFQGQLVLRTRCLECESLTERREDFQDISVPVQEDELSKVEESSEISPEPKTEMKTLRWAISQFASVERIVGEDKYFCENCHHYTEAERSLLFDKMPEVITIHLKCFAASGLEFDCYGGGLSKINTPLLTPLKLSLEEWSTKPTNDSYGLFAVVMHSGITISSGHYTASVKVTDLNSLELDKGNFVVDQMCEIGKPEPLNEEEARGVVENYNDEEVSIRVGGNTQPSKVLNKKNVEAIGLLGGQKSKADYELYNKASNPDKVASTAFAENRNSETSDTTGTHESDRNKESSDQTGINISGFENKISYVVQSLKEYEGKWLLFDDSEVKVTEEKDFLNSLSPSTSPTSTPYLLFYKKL
Sequence of Glucocorticoid receptor (Homo sapiens) (P04150 whole entry, looked up, the tested form may be a part): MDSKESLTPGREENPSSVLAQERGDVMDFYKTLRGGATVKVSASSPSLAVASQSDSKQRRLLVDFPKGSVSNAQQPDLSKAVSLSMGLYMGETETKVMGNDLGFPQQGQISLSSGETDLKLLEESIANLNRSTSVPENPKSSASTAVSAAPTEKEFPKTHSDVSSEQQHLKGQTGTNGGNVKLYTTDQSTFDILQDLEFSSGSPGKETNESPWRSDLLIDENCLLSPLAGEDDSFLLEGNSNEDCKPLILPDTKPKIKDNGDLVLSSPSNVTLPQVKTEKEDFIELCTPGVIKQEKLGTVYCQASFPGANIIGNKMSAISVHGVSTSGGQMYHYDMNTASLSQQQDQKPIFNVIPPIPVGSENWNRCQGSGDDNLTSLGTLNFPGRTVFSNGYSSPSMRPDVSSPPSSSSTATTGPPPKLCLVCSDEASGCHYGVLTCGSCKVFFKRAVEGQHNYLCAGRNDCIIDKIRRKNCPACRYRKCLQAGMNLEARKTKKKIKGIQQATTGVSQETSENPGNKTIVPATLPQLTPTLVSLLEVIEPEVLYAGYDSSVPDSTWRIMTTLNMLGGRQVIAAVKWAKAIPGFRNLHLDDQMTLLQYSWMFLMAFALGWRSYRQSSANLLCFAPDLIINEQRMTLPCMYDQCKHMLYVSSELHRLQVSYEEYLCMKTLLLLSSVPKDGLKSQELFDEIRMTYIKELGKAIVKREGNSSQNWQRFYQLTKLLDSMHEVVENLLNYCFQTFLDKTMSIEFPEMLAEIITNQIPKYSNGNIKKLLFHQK
Sequence of Cytochrome P450 1A2 (Homo sapiens) (P05177 whole entry, looked up): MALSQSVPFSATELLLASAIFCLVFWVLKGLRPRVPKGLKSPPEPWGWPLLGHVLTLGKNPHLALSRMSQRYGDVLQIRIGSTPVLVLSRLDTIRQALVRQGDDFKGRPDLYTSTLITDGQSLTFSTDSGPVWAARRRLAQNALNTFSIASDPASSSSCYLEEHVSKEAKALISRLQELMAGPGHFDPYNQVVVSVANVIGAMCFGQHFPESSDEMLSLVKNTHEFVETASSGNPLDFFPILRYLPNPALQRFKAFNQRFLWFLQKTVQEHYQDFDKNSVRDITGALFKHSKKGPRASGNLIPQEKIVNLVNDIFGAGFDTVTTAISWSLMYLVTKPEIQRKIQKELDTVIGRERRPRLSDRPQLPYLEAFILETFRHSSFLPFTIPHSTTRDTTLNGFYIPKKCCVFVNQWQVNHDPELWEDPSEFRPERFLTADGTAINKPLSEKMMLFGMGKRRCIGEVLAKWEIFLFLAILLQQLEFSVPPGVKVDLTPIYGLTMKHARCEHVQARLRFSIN
Sequence of Dual specificity protein kinase CLK4 (Homo sapiens) (Q9HAZ1 whole entry, looked up): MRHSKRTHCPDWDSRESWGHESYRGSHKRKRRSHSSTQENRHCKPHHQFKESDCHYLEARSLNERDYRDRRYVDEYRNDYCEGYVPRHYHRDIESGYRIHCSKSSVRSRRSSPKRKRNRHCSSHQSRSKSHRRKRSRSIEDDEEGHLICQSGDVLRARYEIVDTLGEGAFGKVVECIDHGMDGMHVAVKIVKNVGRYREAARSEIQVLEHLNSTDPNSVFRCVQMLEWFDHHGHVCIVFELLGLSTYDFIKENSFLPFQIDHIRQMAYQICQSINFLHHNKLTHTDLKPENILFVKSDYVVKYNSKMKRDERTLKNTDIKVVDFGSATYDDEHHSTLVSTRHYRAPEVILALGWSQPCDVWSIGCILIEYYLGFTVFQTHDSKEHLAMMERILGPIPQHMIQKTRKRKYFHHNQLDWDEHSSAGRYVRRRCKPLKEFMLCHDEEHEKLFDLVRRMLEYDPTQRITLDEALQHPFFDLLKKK
Sequence of Cytochrome P450 3A4 (Homo sapiens) (P08684 whole entry, looked up): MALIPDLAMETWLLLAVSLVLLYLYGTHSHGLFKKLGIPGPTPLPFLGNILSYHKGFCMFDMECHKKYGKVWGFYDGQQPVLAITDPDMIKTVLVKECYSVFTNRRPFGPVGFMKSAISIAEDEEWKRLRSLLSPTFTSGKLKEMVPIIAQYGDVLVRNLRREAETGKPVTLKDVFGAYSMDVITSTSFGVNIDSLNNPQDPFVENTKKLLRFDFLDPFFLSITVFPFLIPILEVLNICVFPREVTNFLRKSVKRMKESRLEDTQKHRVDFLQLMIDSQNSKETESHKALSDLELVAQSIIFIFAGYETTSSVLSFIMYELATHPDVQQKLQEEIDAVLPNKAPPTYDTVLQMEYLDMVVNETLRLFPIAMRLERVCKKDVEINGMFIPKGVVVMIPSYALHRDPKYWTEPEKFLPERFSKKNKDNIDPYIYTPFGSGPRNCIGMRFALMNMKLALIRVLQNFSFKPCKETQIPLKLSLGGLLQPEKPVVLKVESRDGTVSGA
Sequence of Lysosomal acid glucosylceramidase (Homo sapiens) (P04062 whole entry, looked up): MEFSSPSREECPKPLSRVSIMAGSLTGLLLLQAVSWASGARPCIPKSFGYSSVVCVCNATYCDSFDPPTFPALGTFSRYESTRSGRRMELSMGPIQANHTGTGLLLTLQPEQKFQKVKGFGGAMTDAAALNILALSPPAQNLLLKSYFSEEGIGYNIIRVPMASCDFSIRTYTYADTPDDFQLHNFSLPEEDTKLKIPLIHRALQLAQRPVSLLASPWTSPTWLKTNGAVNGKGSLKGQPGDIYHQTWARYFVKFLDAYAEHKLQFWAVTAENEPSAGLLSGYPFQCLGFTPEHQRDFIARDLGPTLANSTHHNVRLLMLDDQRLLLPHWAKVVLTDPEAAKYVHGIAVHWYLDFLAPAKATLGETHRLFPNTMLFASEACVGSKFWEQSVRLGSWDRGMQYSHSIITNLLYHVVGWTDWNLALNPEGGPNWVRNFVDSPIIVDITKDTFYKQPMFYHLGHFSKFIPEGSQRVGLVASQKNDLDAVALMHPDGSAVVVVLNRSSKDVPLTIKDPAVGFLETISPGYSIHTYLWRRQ
Sequence of Cytochrome P450 2C19 (Homo sapiens) (P33261 whole entry, looked up): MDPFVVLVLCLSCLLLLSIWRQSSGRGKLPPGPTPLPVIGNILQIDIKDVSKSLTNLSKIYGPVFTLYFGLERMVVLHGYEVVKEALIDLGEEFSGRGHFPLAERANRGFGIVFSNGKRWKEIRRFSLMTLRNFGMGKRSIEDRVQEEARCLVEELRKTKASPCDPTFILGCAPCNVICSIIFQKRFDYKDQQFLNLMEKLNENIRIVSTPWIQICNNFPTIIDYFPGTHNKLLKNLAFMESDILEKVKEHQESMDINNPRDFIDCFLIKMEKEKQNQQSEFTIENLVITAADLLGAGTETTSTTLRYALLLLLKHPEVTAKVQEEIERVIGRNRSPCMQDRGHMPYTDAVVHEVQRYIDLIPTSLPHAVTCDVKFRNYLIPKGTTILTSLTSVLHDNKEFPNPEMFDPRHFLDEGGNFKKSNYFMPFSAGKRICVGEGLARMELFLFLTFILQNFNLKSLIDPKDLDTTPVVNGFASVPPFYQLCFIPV

With `CCNc1ncc2nc(-c3cc(F)cc(F)c3)c(=O)n(Cc3ccc(F)cc3)c2n1`, the Potency in assay [1] is greater than 11.4 µM; in [4], greater than 46 µM; in [7], 2 µM (active). Besides, the activity change, negative = inhibition in assay [2] is 20.2%; in [3] it was 28.9%. Moreover, the Potency result in assay [5], in [6], in assay [8], in assay [9], in [10] and in assay [11] was “inactive” in each case. Further, the outcome in assay [12] was inactive.

On to `c1ccc(Nc2ncnc3ccc(-c4ccoc4)cc23)cc1`, for which the Potency in [1] is greater than 11.4 µM; in assay [13] it was 1.58 µM (active); in assay [4], greater than 46 µM; in [16], 2 µM (active); in assay [8], 708 nM (active); in [9], 631 nM (active). Further, in [10], the Potency was 447 nM (active). Further, the activity change, negative = inhibition in [3] is 14.5%. Further, the activity, negative = inhibition in assay [14] is -4.75%. Also, the Potency result in assay [5], in assay [6], in assay [15] and in assay [11] was “inactive” each time. Moreover, the outcome in [12] was inactive.

With `Fc1ccc(Nc2ncnc3ccc(-c4ccoc4)cc23)cc1`, the Potency was greater than 11.4 µM in assay [1]; 1 µM (active) in [13]; greater than 46 µM in assay [17]; greater than 46 µM in assay [4]; 631 nM (active) in [8]; 708 nM (active) in [9]. The Potency in assay [10] is 355 nM (active). Further, the activity change, negative = inhibition in [3] is 10.4%. Moreover, the activity, negative = inhibition in assay [14] was -22.9%. The Potency entry in assay [5], in assay [15] and in assay [11] was “inactive” in each case. In addition, in [12], the result was inactive.

Regarding `c1cncc(-c2nc(NCc3cccs3)c3ccccc3n2)c1`, the Potency in [1] is greater than 11.4 µM; in [17], greater than 46 µM; in assay [4] it was greater than 46 µM; in [18] it was 2 µM (active); in assay [19], 6.31 µM (active); in [8], 1580 nM (active). Besides, the Potency in assay [9] is 1260 nM (active); in [10], 2000 nM (active). Also, in [2], the activity change, negative = inhibition is -18.5%. Also, the activity, negative = inhibition in assay [14] is 1.18%. The Potency entry in assay [5], in [15] and in [11] was “inactive” in each case. Further, in assay [12], the outcome was inactive.

Consider `CN(C)c1ncc2nc(-c3ccc(F)cc3)c(=O)n(CCc3ccccc3)c2n1`, for which the Potency is greater than 11.4 µM in [1]; 2.51 µM (active) in assay [13]; greater than 9.22 µM in assay [17]; greater than 46 µM in assay [4]; 1 µM (active) in assay [7]. Moreover, the activity change, negative = inhibition in assay [3] was 162% [activator] (active). Also, the Potency result in assay [6], in [8], in [9], in assay [10] and in [11] was “inactive” in each case. The result in assay [12] was inactive.

With `COc1ccc(CNc2nc(-c3ccc(N(C)C)cc3)nc3ccccc23)c(OC)c1`, the Potency in assay [1] is greater than 11.4 µM; in [17] it was greater than 46 µM; in assay [4] it was greater than 46 µM. The activity change, negative = inhibition in [2] was 5.6%. In addition, in [14], the activity, negative = inhibition was 23.2%. Also, the Potency entry in [5], in assay [6], in assay [15], in assay [8], in assay [9] and in [10] was “inactive” in each case. The Potency entry in assay [11] was “inactive”. The outcome in assay [12] was inactive.

With `CN(C)c1ncc2nc(-c3ccc(Cl)cc3)c(=O)n(-c3ccccc3)c2n1`, the Potency in [1] was greater than 11.4 µM; in assay [13] it was 5.01 µM (active); in assay [17] it was greater than 9.22 µM; in assay [4] it was greater than 46 µM; in assay [6] it was 1 µM (active); in [7], 2.51 µM (active). For the same molecule, the Potency result in [5], in [8], in assay [9] and in assay [10] was “inactive” each time. In assay [12], the outcome was inactive.
